Test results reported in PubChem BioAssay (EPA / NIEHS).
Records with an inconclusive call do not appear. The source made the active and inactive calls. How the source made its calls: active means hit-call score of the fitted dose curve at least 0.9, where 1 is the maximum; inconclusive means response in the unintended direction; inactive means score below 0.9.

Assays:
[1] = molecular target: Cellular tumor antigen p53 (Homo sapiens) (UniProt P04637); experiment: TOX21_p53_BLA_p2_ratio: Tox21 HCT-116 p53 Agonism Beta-lactamase Assay, Ratio, Phase 2 (AID 2283592)
Sequence of Cellular tumor antigen p53 (Homo sapiens) (P04637 whole entry, looked up): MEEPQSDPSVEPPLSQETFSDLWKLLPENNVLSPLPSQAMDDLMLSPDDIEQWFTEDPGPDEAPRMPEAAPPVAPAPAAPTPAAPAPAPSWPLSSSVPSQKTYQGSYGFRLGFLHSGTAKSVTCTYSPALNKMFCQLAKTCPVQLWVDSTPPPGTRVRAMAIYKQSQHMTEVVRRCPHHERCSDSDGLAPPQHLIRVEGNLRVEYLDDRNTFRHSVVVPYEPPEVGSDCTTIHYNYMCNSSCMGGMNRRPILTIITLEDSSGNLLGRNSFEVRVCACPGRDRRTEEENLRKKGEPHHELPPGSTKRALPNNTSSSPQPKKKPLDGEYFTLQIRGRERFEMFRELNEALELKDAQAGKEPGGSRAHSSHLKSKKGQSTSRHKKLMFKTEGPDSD
In short: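 HCT-116 cells with p53-responsive beta-lactamase reporter, 4000 cells/well, preincubated 5 h, then compound in DMSO (217-fold dilution) for 16 h at 37C. CCF4-AM substrate 2 h at room temperature; 460/530 nm emission ratio fitted upward versus DMSO.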

[2] = molecular target: Cellular tumor antigen p53 (Homo sapiens) (UniProt P04637); experiment: TOX21_p53_BLA_p3_ratio: Tox21 HCT-116 p53 Agonism Beta-lactamase Assay, Ratio, Phase 3 (AID 2283596)
In short: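 HCT116 p53-bla cells (4000/well) given compound in DMSO (217-fold dilution) after 5 h, incubated 16 h at 37C. CCF4-AM substrate 2 h at room temperature; 460/530 nm emission ratio, gain fitted against DMSO.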

[3] = TOX21_p53_BLA_p4_viability: Viability Assessment in the Tox21 HCT-116 p53 Agonism Beta-lactamase Assay, Phase 4 (AID 2283597);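 further: hits lower the luminescence signal meaning cytotoxicity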
In short: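 HCT-116 p53-bla cells, 4000/well, dosed after 5 h attachment and incubated 16 h at 37 °C, 5% CO2. Viability from CellTiter-Glo ATP luminescence after 30 min at room temperature, taken after the beta-lactamase read; loss of signal indicates cytotoxicity.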

[4] = molecular target: Cellular tumor antigen p53 (Homo sapiens) (UniProt P04637); experiment: TOX21_p53_BLA_p5_ratio: Tox21 HCT-116 p53 Agonism Beta-lactamase Assay, Ratio, Phase 5 (AID 2283599)
In short: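 HCT-116 p53-bla cells (4000/well) plated 5 h, dosed with compound (217-fold DMSO dilution) for 16 h at 37 C; CCF4-AM substrate 2 h at room temperature. Activity is the 460/530 nm emission ratio (405 nm excitation), fitted in gain-of-signal direction versus DMSO.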

[5] = TOX21_p53_BLA_p5_viability: Viability Assessment in the Tox21 HCT-116 p53 Agonism Beta-lactamase Assay, Phase 5 (AID 2283600)
In short: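 HCT-116 p53 beta-lactamase reporter cells, 4000/well, were exposed to compound (pin transfer, 217-fold dilution) for 16 hours at 37C. Cellular ATP was read by CellTiter-Glo luminescence after 30 min at room temperature.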

[6] = molecular target: Cellular tumor antigen p53 (Homo sapiens) (UniProt P04637); experiment: TOX21_p53_BLA_p4_ratio: Tox21 HCT-116 p53 Agonism Beta-lactamase Assay, Ratio, Phase 4 (AID 2283601)
In short: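 HCT-116 p53 beta-lactamase reporter cells (4000/well) preincubated 5 h, then compound (217-fold dilution of DMSO stock) for 16 h at 37C. CCF4-AM substrate added 2 h at room temperature; 460/530 nm emission ratio fitted upward versus DMSO.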

[7] = Tanguay_ZF_120hpf_MORT_legacy: (Legacy) Oregon State University Tanguay Lab 120 Hour Post-fertilization zebrafish Assay for Mortality (AID 2283633)
In short: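 Dechorionated Tropical 5D wild-type zebrafish embryos, one per well from 6 hpf, static exposure in 0.64% DMSO at 28C until 120 hpf. Mortality scored as binary by brightfield microscopy at 24 and 120 hpf.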

[8] = Tanguay_ZF_120hpf_YSE_legacy: (Legacy) Oregon State University Tanguay Lab 120 Hour Post-fertilization zebrafish Assay for Yolk Sac Edema (AID 2283634)
In short: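 Dechorionated Tropical 5D wild-type zebrafish embryos were exposed statically, one per well, from 6 to 120 hpf at 28C in 0.64% DMSO. Yolk sac edema was scored present/absent by brightfield at 120 hpf, and dead embryos were excluded.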

[9] = Tanguay_ZF_120hpf_AXIS_legacy: (Legacy) Oregon State University Tanguay Lab 120 Hour Post-fertilization zebrafish Assay for Body Axis Malformation (AID 2283635)
In short: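 Dechorionated wild-type Tropical 5D zebrafish embryos, one per well, statically exposed from 6 hpf to 120 hpf at 28C in 0.64% DMSO final. Body axis malformation scored present/absent by brightfield microscopy at 120 hpf; dead embryos excluded.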

[10] = Tanguay_ZF_120hpf_EYE_legacy: (Legacy) Oregon State University Tanguay Lab 120 Hour Post-fertilization zebrafish Assay for Eye Malformation (AID 2283636);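 further: binary presence or absence of eye malformation scored by brightfield in 120 hpf larvae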
In short: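 Dechorionated Tropical 5D zebrafish embryos, one per well from 6 hpf, static exposure to 120 hpf at 28C, 0.64% DMSO. Eye malformation scored present/absent by brightfield; dead embryos not scored.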

[11] = Tanguay_ZF_120hpf_SNOU_legacy: (Legacy) Oregon State University Tanguay Lab 120 Hour Post-fertilization zebrafish Assay for Snout Malformation (AID 2283637)
In short: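 Dechorionated tropical 5D wild-type zebrafish embryos exposed statically from 6 to 120 hpf at 28C, one per well, in 0.64% DMSO. Snout malformation scored as present/absent by brightfield at 120 hpf; dead embryos not scored.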

[12] = Tanguay_ZF_120hpf_JAW_legacy: (Legacy) Oregon State University Tanguay Lab 120 Hour Post-fertilization zebrafish Assay for Jaw Malformation (AID 2283638)
In short: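 Dechorionated Tropical 5D wild-type zebrafish embryos, one per well, exposed statically from 6 hpf to 120 hpf at 28C in 0.64% DMSO. Jaw malformation was scored by brightfield microscopy as present or absent. It was not scored in dead embryos.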

[13] = Tanguay_ZF_120hpf_OTIC_legacy: (Legacy) Oregon State University Tanguay Lab 120 Hour Post-fertilization zebrafish Assay for Otic Vesicle Malformation (AID 2283639)
In short: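 Tropical 5D wild-type zebrafish embryos statically exposed in 0.64% DMSO at 28C until 120 hpf; 5uM trimethyltin chloride as positive control. Otic vesicle malformation scored present/absent by brightfield; dead embryos not scored; gain fitted versus DMSO.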

[14] = Tanguay_ZF_120hpf_PE_legacy: (Legacy) Oregon State University Tanguay Lab 120 Hour Post-fertilization zebrafish Assay for Pericardial Edema (AID 2283640)
In short: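 Tropical 5D wild-type zebrafish embryos were statically exposed until 120 hpf at 28C, with 0.64% DMSO final. Pericardial edema was scored by brightfield as present or absent; endpoints were not scored in dead embryos.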

[15] = Tanguay_ZF_120hpf_BRAI_legacy: (Legacy) Oregon State University Tanguay Lab 120 Hour Post-fertilization zebrafish Assay for Brain Malformation (AID 2283641)
In short: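 Tropical 5D wild-type zebrafish embryos exposed statically until 120 hpf at 28C, 0.64% DMSO final, sealed and dark. Brain malformation scored present/absent by brightfield at 120 hpf; dead embryos excluded. Trimethyltin chloride 5uM positive control.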

[16] = Tanguay_ZF_120hpf_PFIN_legacy: (Legacy) Oregon State University Tanguay Lab 120 Hour Post-fertilization zebrafish Assay for Pectoral Fin Malformation (AID 2283648);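 further: each larva judged yes or no for fin defect by brightfield with dead larvae skipped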
In short: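 Dechorionated Tropical 5D wild-type zebrafish embryos, one per well, statically exposed from 6 to 120 hpf at 28C with 0.64% DMSO final. Pectoral fin malformation scored present/absent by brightfield at 120 hpf; not scored in dead embryos.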

[17] = Tanguay_ZF_120hpf_CFIN_legacy: (Legacy) Oregon State University Tanguay Lab 120 Hour Post-fertilization zebrafish Assay for Caudal Fin Malformation (AID 2283649)
In short: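 Dechorionated Tropical 5D wild-type embryos, one per well from 6 hpf, static exposure to 120 hpf at 28C in 0.64% DMSO. Caudal fin malformation scored by brightfield as present/absent; not scored in dead embryos.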

[18] = Tanguay_ZF_120hpf_PIG_legacy: (Legacy) Oregon State University Tanguay Lab 120 Hour Post-fertilization zebrafish Assay for Pigmentation Malformation (AID 2283650)
In short: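 Dechorionated Tropical 5D wild-type embryos, one per well from 6 hpf, statically exposed at 28C in the dark until 120 hpf, 0.64% DMSO final. Pigmentation scored present/absent by brightfield microscopy; dead embryos not scored; fitted versus DMSO.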

[19] = Tanguay_ZF_120hpf_CIRC_legacy: (Legacy) Oregon State University Tanguay Lab 120 Hour Post-fertilization zebrafish Assay for Circulatory Malformation (AID 2283651)
In short: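 Dechorionated wild-type 5D zebrafish embryos, one per well, statically exposed from 6 to 120 hpf at 28C with 0.64% DMSO; circulatory malformation scored present/absent by brightfield microscopy at 120 hpf, dead embryos excluded.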

[20] = Tanguay_ZF_120hpf_SOMI_legacy: (Legacy) Oregon State University Tanguay Lab 120 Hour Post-fertilization zebrafish Assay for Somite Malformation (AID 2283647)
In short: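 Dechorionated Tropical 5D wild-type zebrafish embryos, one per well from 6 hpf, statically exposed at 28C to 120 hpf in 0.64% DMSO; somite malformation scored present/absent by brightfield; trimethyltin 5 uM positive control; dead embryos not scored.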

Measured: AC50

COC(=O)CCC(=O)OC
not listed: [20]
inactive: all other assays above

CCc1cc(C2=C(C(=O)O)N(c3ccccc3C(F)(F)F)S(=O)(=O)c3ccccc32)cc2c1OCO2
active: [3] 68 µM | [6] 75.1 µM
not listed: [13] | [18] | [19] | [20]
inactive: all other assays above

NCCOCCOCCN
not listed: [10] | [18]
inactive: all other assays above

Cc1cc(Cc2ccc(N)c(C)c2)ccc1N
not listed: [6]
inactive: all other assays above
